Assay results published in the supplement of paper PMC3334620.
In all, about 33,000 sequences were measured (“E-score (-0.5 to 0.5)”: median about -0.043, highest 2% from about 0.37 on). Shown is part of a subset that was picked to be rich in the highest values.

Biological target: T1, Upc2 (UniProt Q12151)
T1 sequence: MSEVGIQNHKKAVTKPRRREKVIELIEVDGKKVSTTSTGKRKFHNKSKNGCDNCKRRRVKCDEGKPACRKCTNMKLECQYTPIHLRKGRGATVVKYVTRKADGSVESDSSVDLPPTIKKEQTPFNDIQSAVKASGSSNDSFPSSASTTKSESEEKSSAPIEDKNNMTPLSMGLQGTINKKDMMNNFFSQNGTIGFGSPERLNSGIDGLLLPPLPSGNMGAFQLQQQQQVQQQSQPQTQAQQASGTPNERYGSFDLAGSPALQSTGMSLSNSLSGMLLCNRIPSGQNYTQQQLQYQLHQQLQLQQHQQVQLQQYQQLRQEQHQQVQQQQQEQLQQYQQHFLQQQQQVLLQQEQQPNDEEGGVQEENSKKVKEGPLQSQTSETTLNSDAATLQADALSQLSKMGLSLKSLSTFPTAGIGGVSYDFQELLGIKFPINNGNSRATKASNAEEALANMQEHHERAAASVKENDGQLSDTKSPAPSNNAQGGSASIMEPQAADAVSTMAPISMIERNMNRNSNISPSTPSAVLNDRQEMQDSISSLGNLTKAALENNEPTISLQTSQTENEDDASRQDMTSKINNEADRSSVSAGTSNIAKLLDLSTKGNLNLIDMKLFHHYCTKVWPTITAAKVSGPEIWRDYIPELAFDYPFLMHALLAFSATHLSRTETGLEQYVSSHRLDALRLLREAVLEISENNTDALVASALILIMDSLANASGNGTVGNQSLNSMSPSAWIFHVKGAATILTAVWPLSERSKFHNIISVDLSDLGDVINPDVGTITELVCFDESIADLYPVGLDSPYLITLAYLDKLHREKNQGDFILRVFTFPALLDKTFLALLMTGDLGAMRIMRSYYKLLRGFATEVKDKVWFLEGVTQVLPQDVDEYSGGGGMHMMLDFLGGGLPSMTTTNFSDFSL
Assay: PBM E-score (8-mer binding enrichment) (E-score (-0.5 to 0.5)); higher = stronger / more preferred TF binding
Settings: protein concentration: 200 nM; construct: GST-full length
Description: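 Universal 'all 10-mer' protein binding microarrays (Agilent AMADID 015681) probed with GST-tagged S. cerevisiae TFs (full-length or DBD) made by in vitro transcription/translation (PURExpress), about 100-200 nM. Bound TF was detected with fluorescent anti-GST. Each ungapped 8-mer (which stands for itself and its reverse complement) is scored by the PBM enrichment score (E-score), a modified Wilcoxon-Mann-Whitney statistic from -0.5 to +0.5, computed with the Universal PBM Analysis Suite. Scale: above 0.35 generally sequence-specific binding.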

Sequence	PBM E-score
CCGTACTA	0.282
ACGACGCC	0.306
CCGTCGTA	0.457
GCCGTAAC	0.225
CTGGCTCC	-0.252
ACTGTCCA	-0.0712
AGGGAACG	0.39
CAGATCAC	-0.266
CGTATATA	0.458
GATTAGCC	0.0747
AAGGGGGC	0.0404
CAGGGTAA	-0.14
CAGTCGGA	-0.016
ATAGTACG	0.221
AAGCCTAT	-0.0475
CACGAACG	0.343
AGTACCGA	-0.0766
GATGAGGA	-0.0777
AACGATTG	0.391
CGACCCTC	0.0606
CAGAGAGC	-0.203
TAACTCGA	0.109

Sequence	PBM E-score
GGGCTGTA	-0.0846
AATGAGTC	-0.0524
ATACGGTA	0.406
CTCTATAC	0.397
ACGAGCGG	0.369
GAACTGCA	-0.0845
ACAACGAC	0.258
CATCGTCC	-0.0591
CCCGTAGC	0.0891
CACGAGGG	0.114
GCACGGGA	0.0149
GACTGATC	-0.118
GGTCTGTA	0.0803
GGCAGGAA	-0.24
ATACGCAA	0.37
CGTCGTCC	-0.154
CTGGTATC	-0.187
AAATTTAA	0.184
ATTGGACA	-0.0219
CATATATC	0.114
CATACGAC	0.466
ACCAAACG	0.4

Sequence	PBM E-score
AACAGTTA	-0.135
CTCGTCGC	0.0828
CCGGAACC	-0.113
CGTACGAA	0.444
CGATATCG	0.244
AAACGAAC	0.471
CCAAACGC	0.292
ATTAAACA	-0.0789
AGTCGTCG	0.0489
TCTCACCA	-0.14
AGCGAATG	0.177
CGTTAAGA	0.341
AAATACGT	0.109
ACAAACGG	0.328
CCTAGCGA	-0.299
AATACGAA	0.424
GACCCGAA	-0.0162
GACGATGA	-0.00259
CCCTCACA	-0.164
ACCCTCGA	-0.244
CGTTTGGC	0.409
AAACGACC	0.458

Sequence	PBM E-score
ACGACGGG	0.415
GATCTCCC	-0.162
TGTAAAAA	-0.0321
AGTATGTA	0.0299
ACCGTATG	0.381
CAGTTGAG	-0.255
ACGAACAG	0.314
TAACGGGA	0.0733
AAATAGAA	-0.0216
CCGTAAGA	0.21
AACTCGTC	0.0662
GACTTAAC	0.00959
ACACGATA	0.15
CGTTCCGA	0.361
AGGGTCCC	-0.229
TCCGAGCA	0.176
CTTCGCTC	0.208
TGCACGAA	0.145
CCGTACCG	0.389
CATCAGTC	-0.123
